The source made the active and inactive calls.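 How the source made its calls: active means compounds whose dose series gives a full or clear partial fitted curve of increased nuclear translocation; inconclusive means weak partial curve or effect only at the top dose; inactive means no dose-dependent translocation response.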
Each compound was assayed against Glucocorticoid receptor (Homo sapiens) (UniProt P04150) (assay: GR-GFP Redistribution (AID 450)). Conditions: U2OS GR-GFP nuclear translocation, laser cytometry, 2 h; series mostly up to 20.6 µM.
Potency means the concentration at half of the fitted maximal effect.

Sequence of Glucocorticoid receptor (Homo sapiens) (P04150 whole entry, looked up): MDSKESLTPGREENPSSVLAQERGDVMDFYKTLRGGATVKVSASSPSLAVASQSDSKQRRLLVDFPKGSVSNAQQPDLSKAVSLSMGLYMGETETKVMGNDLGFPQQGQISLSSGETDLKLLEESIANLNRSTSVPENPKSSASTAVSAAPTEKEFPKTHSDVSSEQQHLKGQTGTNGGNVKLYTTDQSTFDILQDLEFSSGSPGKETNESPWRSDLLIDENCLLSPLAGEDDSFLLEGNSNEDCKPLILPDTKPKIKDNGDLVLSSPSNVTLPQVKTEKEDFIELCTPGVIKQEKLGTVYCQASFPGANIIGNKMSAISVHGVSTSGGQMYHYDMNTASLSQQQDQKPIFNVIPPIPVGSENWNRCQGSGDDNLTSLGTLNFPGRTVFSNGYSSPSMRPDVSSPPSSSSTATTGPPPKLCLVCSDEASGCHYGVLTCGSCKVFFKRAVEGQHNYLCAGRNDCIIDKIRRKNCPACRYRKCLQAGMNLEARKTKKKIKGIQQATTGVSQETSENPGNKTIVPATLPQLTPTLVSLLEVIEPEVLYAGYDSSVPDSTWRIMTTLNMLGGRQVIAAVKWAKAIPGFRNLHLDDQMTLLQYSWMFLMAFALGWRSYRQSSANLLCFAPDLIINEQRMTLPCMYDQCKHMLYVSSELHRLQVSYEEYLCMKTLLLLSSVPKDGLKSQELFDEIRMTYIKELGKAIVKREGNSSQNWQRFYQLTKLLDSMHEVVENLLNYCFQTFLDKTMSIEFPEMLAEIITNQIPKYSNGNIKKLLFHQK

Potency, inactive:
CSc1nc(N)nc(SCC(=O)C23CC4CC(CC(C4)C2)C3)c1C#N > 20.6 µM, COc1ccc2[nH]c3c(N4CCN(Cc5ccc6c(c5)OCO6)CC4)ncnc3c2c1 > 20.6 µM, COc1cccc(-c2nc(NC(C)C)c3ccccc3n2)c1O > 20.6 µM, N#Cc1nc(-c2ccccc2Cl)oc1N1CCCCC1 > 20.6 µM, Cn1c(NCc2ccco2)nc2c1c(=O)n(Cc1ccc(Cl)c(Cl)c1)c(=O)n2C > 20.6 µM, OC1(c2cccc(C(F)(F)F)c2)CCN(c2ncnc3c2[nH]c2ccccc23)CC1 > 20.6 µM, N#CC(C(=O)NC1CC1)c1nc2ccccc2nc1N1CCN(C/C=C/c2ccccc2)CC1 (centres undefined) > 20.6 µM, c1ccc2c(c1)CCN(c1ncnc3c1[nH]c1ccccc13)C2 > 20.6 µM, Cc1oc2cc(O)cc(C)c2c(=O)c1-c1cnn(-c2ccccc2)c1 > 20.6 µM, Cn1c(NCC(O)c2ccccc2)nc2c1c(=O)n(Cc1ccc(Cl)c(Cl)c1)c(=O)n2C (centres undefined) > 20.6 µM, Nc1nonc1C(=O)NCCN=Cc1cc(Cc2ccccc2)cc(Br)c1O > 20.6 µM, COc1ccc(CCn2c(C)cc3c(c2=O)C(c2ccc4c(c2)OCO4)C(C#N)=C(N)O3)cc1OC (centres undefined) > 20.6 µM, CCC(=O)Oc1oc(-c2ccccc2)nc1C=Nc1ccccc1OC > 20.6 µM, CN1CCc2c(sc3ncn4nc(-c5ccccc5O)nc4c23)C1 > 20.6 µM, CCCCSc1nc(N)c(C#N)c(-c2cccs2)c1C#N > 20.6 µM, N#CC1=C(N)NC(SCc2ccc(Cl)cc2)=C(C#N)C12CCCCC2 > 20.6 µM, N#Cc1c(N)nc(SCc2ccccn2)c(C#N)c1-c1cccs1 > 20.6 µM, Cc1ccc(-n2ncc3c(N4CCN(c5ccccc5)CC4)ncnc32)c(C)c1 > 20.6 µM, Cn1c(N2CCN(c3ccccn3)CC2)nc2c1c(=O)n(Cc1ccc(Cl)cc1)c(=O)n2C > 20.6 µM, COC(=O)c1ccc(C2/C(=C(\O)c3ccc(OC)c(C)c3)C(=O)C(=O)N2c2cc(C)on2)cc1 (centres undefined) > 20.6 µM, Cc1ccc(S(=O)(=O)N2CCN(c3nc(C(C)C)c4c(c3C#N)CC(C)(C)OC4)CC2)cc1 > 20.6 µM, Cc1ccccc1N1C(=O)CC(Sc2nnc(-c3ccccc3)o2)C1=O (centres undefined) > 20.6 µM, Cn1c(NCc2ccccc2)nc2c1c(=O)n(Cc1ccc(Br)cc1)c(=O)n2C > 20.6 µM, C=CCn1c(SCC(=O)c2ccc(NS(=O)(=O)c3ccccc3)cc2)nnc1-c1cccs1 > 20.6 µM, COc1ccc(-c2nn(C)c(=O)c3ccccc23)cc1NS(C)(=O)=O > 20.6 µM, COc1cccc(-c2nnc3sc(-c4cccs4)nn23)c1 > 20.6 µM, N#C/C(=C\N1CCN(Cc2ccc3c(c2)OCO3)CC1)c1nc2ccccc2s1 > 20.6 µM, Oc1c(Cl)cc(Cl)cc1CNc1ccc(Br)cn1 > 20.6 µM, CCc1cc2c(=O)c(-c3nc4ccccc4[nH]3)coc2cc1OC(=O)N1CCOCC1 > 20.6 µM, CC1(C)Cc2c(C#N)c(N3CCN(C(=O)c4ccco4)CC3)nc(Cc3ccccc3)c2CO1 > 20.6 µM, N#Cc1nc(COc2ccc(Br)cc2)oc1N1CCCC1 > 20.6 µM, N#Cc1nc(-c2cccs2)oc1NCc1ccc2c(c1)OCO2 > 20.6 µM, Cc1ccc(N2C(=O)c3sc4nnc(C)c(=O)n4c3C2=O)cc1 > 20.6 µM, Cc1csc(NC(=O)CSc2nsc(SCC(=O)Nc3nc(C)cs3)c2C#N)n1 > 20.6 µM, COc1ccc(C(=O)c2sc(NC(C)C)nc2N)cc1OC > 20.6 µM, COc1ccccc1N=Cc1nc(-c2ccccc2)oc1OC(C)=O > 20.6 µM, Cc1oc2cc(O)ccc2c(=O)c1-c1cnn(-c2ccccc2)c1 > 20.6 µM, O=C(Nc1ccc(N2CCN(C(=O)c3ccccc3)CC2)c(Cl)c1)c1ccc(Br)o1 > 20.6 µM, O=C1CC(N(O)C2CC(=O)N(Cc3ccccc3)C2=O)C(=O)N1Cc1ccccc1 (centres undefined) > 20.6 µM
